Compound activity: PubChem BioAssay, several laboratories
Gli-Sufu antag – blocks Gli-Sufu signaling in a luciferase reporter; 0.74% of 340,000 active; Sufu-KO-LIGHT fibroblasts, Gli luciferase reporter luminescence; inhibition, % at 5 µM; AID 588413;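 active = inhibition above about 55%, limit read from the data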
SRC1 inh – inhibits human SRC1 coactivator. Q15788. 0.12% of 360,000 active. inhibition, % at 3.6 µM. HEK293 GAL4-SRC1 luciferase reporter, luminescence;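 active = inhibition above the campaign mean plus 3 SD, with each screening campaign given its own cutoff, cut at about 60% in these data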
NR5A2 inv ag – suppresses constitutive activity of human LRH-1; HEK293T StAR-luciferase reporter, LRH-1 transfected, 24 h; inhibition, % at 3.6 µM; 0.13% of 360,000 active;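 active = inhibition above the mean inhibition of all tested compounds plus 3 SD, cut at about 73% in these data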
COUP-TFII inh – inhibitors of human COUP-TFII (NR2F2); HEK293T NGFI-A luciferase reporter, luminescence; P24468; inhibition, % at 8.6 µM; 0.7% of 370,000 active; AID 686940;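 active = inhibition above a per-plate cutoff, mean inhibition of test wells between control levels plus 3 SD, cut at about 38% in these data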;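 note: cells cotransfected with COUP-TFII expression vector driving the NGFI-A reporter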
SRC3 inh – inhibits human SRC3 coactivator. 0.17% of 360,000 active. inhibition, % at 3.6 µM. AID 588352. HEK293 GAL4-SRC3 luciferase reporter, luminescence. Q9Y6Q9;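 active = inhibition above a per-campaign cutoff, the mean of all compounds plus 3 SD, cut at about 60% in these data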;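 note: higher means less SRC3-driven luciferase light from the GAL4 reporter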
Target sequence (Q9Y6Q9 whole entry, looked up, the tested form may be a part): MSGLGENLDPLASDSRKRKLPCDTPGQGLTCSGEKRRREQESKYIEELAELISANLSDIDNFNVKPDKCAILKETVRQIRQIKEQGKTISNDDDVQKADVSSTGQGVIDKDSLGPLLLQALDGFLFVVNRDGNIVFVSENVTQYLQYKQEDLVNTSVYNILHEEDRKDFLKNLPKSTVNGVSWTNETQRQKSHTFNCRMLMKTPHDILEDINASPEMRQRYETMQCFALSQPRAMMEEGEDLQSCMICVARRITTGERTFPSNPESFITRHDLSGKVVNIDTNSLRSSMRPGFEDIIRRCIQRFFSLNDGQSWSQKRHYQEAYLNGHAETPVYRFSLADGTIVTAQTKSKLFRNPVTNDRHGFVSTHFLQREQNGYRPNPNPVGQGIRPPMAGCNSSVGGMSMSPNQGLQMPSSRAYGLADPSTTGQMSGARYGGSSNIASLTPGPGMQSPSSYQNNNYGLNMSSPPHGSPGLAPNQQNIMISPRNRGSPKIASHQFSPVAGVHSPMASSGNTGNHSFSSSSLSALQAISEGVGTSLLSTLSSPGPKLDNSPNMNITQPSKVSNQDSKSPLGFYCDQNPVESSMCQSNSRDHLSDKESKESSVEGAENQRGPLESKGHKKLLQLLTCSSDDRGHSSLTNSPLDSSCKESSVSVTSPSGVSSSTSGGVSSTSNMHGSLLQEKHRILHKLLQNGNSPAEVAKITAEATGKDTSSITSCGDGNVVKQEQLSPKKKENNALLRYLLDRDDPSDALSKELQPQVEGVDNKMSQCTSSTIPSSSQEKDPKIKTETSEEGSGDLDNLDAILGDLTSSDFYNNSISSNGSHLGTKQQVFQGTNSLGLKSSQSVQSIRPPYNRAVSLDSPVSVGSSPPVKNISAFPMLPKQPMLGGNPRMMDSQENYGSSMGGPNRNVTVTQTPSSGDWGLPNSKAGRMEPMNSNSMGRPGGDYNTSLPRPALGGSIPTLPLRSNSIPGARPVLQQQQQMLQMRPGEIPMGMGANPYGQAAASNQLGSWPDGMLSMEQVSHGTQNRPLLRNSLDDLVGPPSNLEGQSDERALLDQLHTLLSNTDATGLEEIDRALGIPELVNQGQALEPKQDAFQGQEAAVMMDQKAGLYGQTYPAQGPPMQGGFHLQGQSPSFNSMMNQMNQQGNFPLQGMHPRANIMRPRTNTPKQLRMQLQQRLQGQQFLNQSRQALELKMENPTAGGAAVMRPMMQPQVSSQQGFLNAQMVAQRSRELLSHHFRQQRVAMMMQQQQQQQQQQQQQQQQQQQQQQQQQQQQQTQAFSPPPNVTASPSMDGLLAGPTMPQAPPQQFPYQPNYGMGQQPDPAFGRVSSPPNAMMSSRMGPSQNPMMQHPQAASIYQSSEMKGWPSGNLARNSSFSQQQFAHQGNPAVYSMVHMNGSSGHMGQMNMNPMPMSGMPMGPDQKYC
SRC2 inh – human SRC2 (NCOA2) inhibition. Q15596. HEK293 GAL4-SRC2 luciferase reporter, luminescence. inhibition, % at 9 µM. 0.17% of 370,000 active;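 active = inhibition above the mean inhibition of all tested compounds plus 3 SD, set per campaign, cut at about 52% in these data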
Gli antag conf – Gli-SUFU antagonism confirmation, single concentration; shares compounds with Gli-Sufu antag; Sufu-KO-LIGHT cells, Gli luciferase reporter, luminescence; inhibition, % at 5 µM; 40% of 2,500 active; AID 602428;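 active = mean inhibition at 5 µM reaching about 45%, limit read from the data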
SufuKO cytotox – cytotoxicity counter-screen for Gli-SUFU antagonists; 32% of 2,500 active; AID 651994; Sufu-KO-LIGHT cells cytotoxicity, ATP luminescence; shares compounds with Gli-Sufu antag; cytotoxicity, % at 5 µM;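 active = mean cytotoxicity at 5 µM above about 25%, limit read from the data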;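 note: cells exposed to compound overnight for roughly 16 to 18 hours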
Wnt3a counter – Wnt3a reporter inhibition counter-screen | shares compounds with Gli-Sufu antag | Wnt-LIGHT cells, Wnt3a-driven luciferase reporter, luminescence | inhibition, % at 6.25 µM | 20% of 2,500 active | AID 651995;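 active = mean inhibition above about 25%, limit read from the data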
VP16 Luc counter – counter-screen for COUP-TFII antagonists: inhibitors of VP16 | shares compounds with COUP-TFII inh | 25% of 2,500 active | HEK293 Gal4-VP16 luciferase reporter, luminescence | inhibition, % at 8.5 µM; in the data active = inhibition above about 13%
NR2F2 inh conf – COUP-TFII (NR2F2) inhibition, confirmation assay; 45% of 2,500 active; HEK293 NGFI-A luciferase reporter, luminescence; AID 687008; shares compounds with COUP-TFII inh; inhibition, % at 8.5 µM;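 active = mean inhibition over three repeats above a set limit taken from the earlier primary screen, cut at about 38% in these data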
Numbers stand for hits; – = inactive; · = no result shown. Shown are actives, neighbours in structure and some others; about 1.3% of the full set was active somewhere.

SMILES	Gli-Sufu antag	SRC1 inh	NR5A2 inv ag	COUP-TFII inh	SRC3 inh	SRC2 inh	Gli antag conf	SufuKO cytotox	Wnt3a counter	VP16 Luc counter	NR2F2 inh conf
CC12CCC(=O)C=C1CCC1C2CCC2(C)C(c3csc(N)n3)CCC12 (stereo not drawn)	58	–	–	57	–	–	62	40	46	–	45
Cc1nn(Cc2ccc(Cl)cc2)c(C)c1NC(=O)Cn1nc([N+](=O)[O-])c(Cl)c1C	–	–	–	–	–	–	–	–	–	·	·
Cc1nn(Cc2ccccc2)c(C)c1NC(=O)CCCn1nc([N+](=O)[O-])c(Cl)c1C	–	–	–	–	–	–	–	–	–	·	·
CCCCOc1ncnc2c1[nH]c1ccc(F)cc12	58	–	–	56	–	–	56	29	–	–	–
COc1ccc(COC(=O)N/N=C(\C)CC(=O)NCc2ccc(Cl)cc2)cc1	–	–	–	–	–	–	·	·	·	·	·
CCC[N+]1(CC#CCC(c2ccccc2)c2ccccc2)CCCCC1	84	–	–	52	–	–	88	49	36	–	–
O=C(OCC12CC3CC(CC(C3)C1)C2)c1ccc(NCc2cc(O)ccc2O)cc1	78	–	–	80	73	85	68	38	66	79	99
c1ccc(CC2CCN(c3ncnc4sccc34)CC2)cc1	66	–	–	55	–	–	70	33	35	–	53
CC(=O)c1ccc2c(c1)N(C)c1ccccc1S2	–	–	–	–	–	–	·	·	·	·	·
CC(C)C[C@@H]1COc2cc(F)ccc2S(=O)(=O)N1	·	·	·	–	·	–	·	·	·	·	·
O=c1cc(CSc2nnc(-c3cccs3)n2Cc2ccccc2)nc2sc3ccccc3n12	62	–	–	62	–	–	57	33	37	–	–
N=c1c2c(n(Cc3cccc(Cl)c3)c3c1CCC3)CCCC2	81	–	75	65	–	–	83	35	36	13	47
COC(=O)C12OCC34C(CC5C(C)=C(O)C(=O)CC5(C)C3C(O)C1O)OC(=O)C(OC(=O)C=C(C)C)C24 (stereo not drawn)	91	96	97	93	94	83	95	76	105	–	86
O=C(c1cc(COc2c(F)cccc2F)on1)N1CC[C@@H]2CCCC[C@H]2C1	·	–	–	–	–	–	·	·	·	·	·
Cc1sc2ncnc(NCC(c3ccccc3)N(C)C)c2c1C (stereo not drawn)	–	–	–	–	–	–	·	·	·	·	·
Cc1sc2ncnc(NCC(O)c3ccc([N+](=O)[O-])cc3)c2c1C (stereo not drawn)	68	–	–	63	–	–	71	30	–	–	50
COc1ccc(N2C(=O)c3[nH]nc(-c4ccccc4)c3C2c2ccc(F)cc2)cc1 (stereo not drawn)	·	·	·	–	·	–	·	·	·	·	·
Cc1nc2ccccn2c1C(=O)NNS(=O)(=O)c1ccc(C(C)(C)C)cc1	–	–	–	46	–	–	48	27	–	–	–
COc1ccccc1NCC(=O)n1nc(C)cc1C	–	–	–	–	–	–	–	–	–	·	·
CCc1cc2c(nc1CC)CCCN2S(=O)(=O)c1c(C)noc1C	·	·	·	–	·	–	·	·	·	·	·
N#C/C(=C\c1ccc(-c2ccc(F)cc2)o1)C(=O)Nc1nc(-c2cccs2)cs1	–	–	–	–	–	–	·	·	·	·	·
C[C@H]1CN([C@@H](C)CO)C(=O)CCCn2cc(nn2)CO[C@@H]1CN(C)S(=O)(=O)c1ccccc1F	·	·	·	–	·	–	·	·	·	·	·
N=c1c2c(n(Cc3ccc(Cl)cc3)c3c1CCC3)CCC2	80	–	92	67	70	–	82	25	48	–	46
COC(=O)C1=C(C)N(Cc2ccccc2C(F)(F)F)C(=NCc2ccc3c(c2)OCO3)NC1c1cccc(Cl)c1 (stereo not drawn)	·	·	·	–	·	–	·	·	·	·	·
